This passage reports growth results from PubChem BioAssay (NCI).

Where “and” joins values, the source holds several entries; their conditions need not be identical. Identical values can stand only once. This is part of a sample that, as a whole, favours compounds with a hit. Of some 83,000 tested, about 20% had one in any assay.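 Note: values are percent growth. 100 is the growth of untreated cells, values between 100 and 0 indicate rising inhibition; between -100 and 0 indicates cell death.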 Calls of active or inactive are those of the source. The calls were made as follows: active = growth percent below 10; inactive = the rest.

Some test systems named below: MOLT-4 leukemia; SR leukemia; RPMI-8226 leukemia; OVCAR-8 ovarian; OVCAR-5 ovarian; OVCAR-4 ovarian; SK-OV-3 ovarian; IGROV1 ovarian; OVCAR-3 ovarian; HS 578T breast; NCI/ADR-RES ovarian; T-47D breast; BT-549 breast; MDA-MB-435 melanoma; SW-620 colon; MCF7 breast; HCT-116 colon; HCC-2998 colon; KM12 colon.
Holding throughout (assay): NCI-60 one-dose screen, 48 h (100 = growth as untreated, 0 = no growth, -100 = all killed)
Conditions in all cases: 10 µM unless noted

Regarding `CCC(=O)C(CC(C)N1CCCCCC1)(c1ccccc1)c1ccccc1` (stereo not drawn), the growth is 93.9% (inactive) in the experiment with MOLT-4 leukemia; 102% (inactive) with SR leukemia; 99.3% (inactive) with RPMI-8226 leukemia; 97% (inactive) in the experiment on OVCAR-8 ovarian; 89.1% (inactive) in the experiment on OVCAR-5 ovarian; 84.2% (inactive) in the experiment on OVCAR-4 ovarian. The growth in the experiment on SK-OV-3 ovarian was 93.6% (inactive); in the experiment with IGROV1 ovarian, 78.6% (inactive); with OVCAR-3 ovarian it was 96.5% (inactive); in the experiment on HS 578T breast, 96.7% (inactive); with NCI/ADR-RES ovarian, 102% (inactive); in the experiment on T-47D breast, 95.3% (inactive). For the same molecule, the growth in the experiment on BT-549 breast is 97.4% (inactive); in the experiment on MDA-MB-435 melanoma, 98.3% (inactive); with SW-620 colon, 99.1% (inactive); in the experiment with MCF7 breast, 81.8% (inactive); in the experiment on HCT-116 colon, 72.1% (inactive); with HCC-2998 colon it was 97.7% (inactive). The growth in the experiment with KM12 colon was 107% (inactive).
Regarding `CC[C@H](C)[C@H](NC(=O)CN(C)C)C(=O)N(C)[C@H](C[C@@H](OC(C)=O)c1nc(C(=O)NC23CC(C(=O)OC)(C2)C3)cs1)C(C)C`, the growth in the experiment with MOLT-4 leukemia is 12.3% (inactive); in the experiment with SR leukemia, 17.8% (inactive); with RPMI-8226 leukemia, 18.8% (inactive); in the experiment on OVCAR-8 ovarian, 19.1% (inactive); in the experiment on OVCAR-5 ovarian, 71.9% (inactive); in the experiment with OVCAR-4 ovarian it was 47.9% (inactive). Also, the growth with SK-OV-3 ovarian was 32.6% (inactive); in the experiment on IGROV1 ovarian it was 33% (inactive); in the experiment on OVCAR-3 ovarian, -47.2% (active); in the experiment on HS 578T breast it was 31.9% (inactive); with NCI/ADR-RES ovarian, 77.8% (inactive); in the experiment with T-47D breast, 50.4% (inactive). In addition, the growth in the experiment with BT-549 breast was 14.2% (inactive); in the experiment on MDA-MB-435 melanoma it was -38.9% (active); in the experiment with SW-620 colon it was 30.9% (inactive); in the experiment on MCF7 breast, 17.9% (inactive); in the experiment with HCT-116 colon, 4.85% (active); in the experiment on HCC-2998 colon it was 20.4% (inactive). Besides, the growth in the experiment with KM12 colon is 11.4% (inactive).
In the case of `COc1ccc2c(c1)c(-c1nc(-c3cn(C)c4ncccc34)cs1)cn2CCCCN1CCOCC1`, the growth in the experiment with MOLT-4 leukemia was -15.6% (active); in the experiment with SR leukemia it was -5.63% (active); with RPMI-8226 leukemia, -18.1% (active); in the experiment with OVCAR-8 ovarian, 48.5% (inactive); with OVCAR-5 ovarian, 56.9% (inactive); in the experiment with OVCAR-4 ovarian, 60.2% (inactive). The growth with SK-OV-3 ovarian was 79.7% (inactive); in the experiment on IGROV1 ovarian it was 67.8% (inactive); with OVCAR-3 ovarian it was 50.8% (inactive); in the experiment on HS 578T breast, 18.8% (inactive); in the experiment with NCI/ADR-RES ovarian it was 59.6% (inactive); in the experiment with T-47D breast, 64.5% (inactive). Further, the growth in the experiment on BT-549 breast is 76.8% (inactive); in the experiment on MDA-MB-435 melanoma, -83.4% (active); with SW-620 colon it was -77.1% (active); in the experiment with MCF7 breast, 15.1% (inactive); in the experiment on HCT-116 colon, 11.4% (inactive); in the experiment on HCC-2998 colon it was 7.68% (active). For the same molecule, the growth in the experiment with KM12 colon was -5.62% (active).
Regarding `CCCCCCCCCCCCCCCC[N+](C)(C)Cc1ccccc1`, the growth is -1.12% (active) and -55.3% (active) in the experiment on MOLT-4 leukemia; 5.4% (active) and -55% (active) with SR leukemia; -42.2% (active) and -50.1% (active) in the experiment on RPMI-8226 leukemia; 10.5% (inactive) with OVCAR-8 ovarian; 24.7% (inactive) and -62.5% (active) in the experiment with OVCAR-5 ovarian; 3.33% (active) and -44.5% (active) in the experiment with OVCAR-4 ovarian. The growth in the experiment on SK-OV-3 ovarian was 31.6% (inactive) and -7.74% (active); with IGROV1 ovarian it was -71.5% (active) and -87.3% (active); in the experiment with OVCAR-3 ovarian, 1.73% (active) and -74% (active); in the experiment with HS 578T breast it was 8.98% (active) and -27.8% (active); with NCI/ADR-RES ovarian, 82.4% (inactive) and 83.6% (inactive); in the experiment with T-47D breast, 7% (active) and -12% (active). Moreover, the growth in the experiment with BT-549 breast was -0.798% (active) and -75.1% (active); in the experiment on MDA-MB-435 melanoma, -58.7% (active) and -87.5% (active); in the experiment with SW-620 colon it was -6.91% (active) and -62.2% (active); with MCF7 breast it was 2.3% (active) and -42.3% (active); in the experiment on HCT-116 colon, -53% (active) and -100% (active); in the experiment on HCC-2998 colon it was -56.7% (active) and -49.7% (active). Moreover, the growth in the experiment with KM12 colon is -81% (active) and -85.4% (active).
For the molecule `CC[C@H](C)[C@H](NC(=O)c1cnccn1)C(=O)N(C)[C@H](C[C@@H](OC(C)=O)c1nc(C(=O)N[C@@H](Cc2ccccc2)C[C@H](C)C(=O)OC)cs1)C(C)C`, the growth in the experiment on MOLT-4 leukemia was 17.9% (inactive); with SR leukemia, 15.9% (inactive); in the experiment on RPMI-8226 leukemia, 22.5% (inactive); in the experiment with OVCAR-8 ovarian, 15.2% (inactive); in the experiment with OVCAR-5 ovarian it was 42.4% (inactive); in the experiment on OVCAR-4 ovarian it was 45.9% (inactive). The growth in the experiment with SK-OV-3 ovarian is 20.6% (inactive); in the experiment on IGROV1 ovarian, 32% (inactive); in the experiment on OVCAR-3 ovarian, -10.2% (active); in the experiment on HS 578T breast, 11.9% (inactive); with NCI/ADR-RES ovarian, 14.4% (inactive); with T-47D breast, 61.2% (inactive). Besides, the growth with BT-549 breast is -7.25% (active); in the experiment with MDA-MB-435 melanoma it was -37.6% (active); with SW-620 colon it was 23.6% (inactive); with MCF7 breast it was 15.5% (inactive); in the experiment with HCT-116 colon it was -9.21% (active); in the experiment on HCC-2998 colon, 22.3% (inactive). In addition, in the experiment with KM12 colon, the growth is 3.34% (active).
For the molecule `O=C(CCCN1CCC2(CC1)C(=O)NCN2c1ccccc1)c1ccc(F)cc1`, the growth is 58.5% (inactive) and 33% (inactive) in the experiment on MOLT-4 leukemia; 99.2% (inactive) in the experiment on SR leukemia; 103% (inactive) and 74.8% (inactive) in the experiment with RPMI-8226 leukemia; 91.8% (inactive) and 76.1% (inactive) with OVCAR-8 ovarian; -54.6% (active) with OVCAR-5 ovarian; 103% (inactive) and 62.4% (inactive) in the experiment with OVCAR-4 ovarian. In addition, the growth with SK-OV-3 ovarian is 102% (inactive) and 111% (inactive); in the experiment on IGROV1 ovarian, 73.6% (inactive) and 29% (inactive); in the experiment on OVCAR-3 ovarian it was 105% (inactive) and 107% (inactive); in the experiment with HS 578T breast, 97.1% (inactive) and 79.2% (inactive); with NCI/ADR-RES ovarian it was 101% (inactive) and 65.8% (inactive); in the experiment with T-47D breast it was 45.5% (inactive) and 23.4% (inactive). Moreover, the growth with BT-549 breast is 98.2% (inactive) and 87.2% (inactive); in the experiment with MDA-MB-435 melanoma it was 99.7% (inactive) and 93.6% (inactive); in the experiment with SW-620 colon, 84.4% (inactive) and 68% (inactive); in the experiment on MCF7 breast, 49.6% (inactive) and 12% (inactive); in the experiment with HCT-116 colon, 73.9% (inactive) and 19.7% (inactive); in the experiment with HCC-2998 colon, 104% (inactive) and 42.3% (inactive). Moreover, the growth in the experiment on KM12 colon was 102% (inactive) and 86.3% (inactive).
`C#COc1cccc(Nc2ncnc3cc(NC(=O)CF)ccc23)c1`: the growth is 5.47% [6.25 µM] (active) in the experiment with MOLT-4 leukemia; 20.9% [6.25 µM] (inactive) in the experiment on SR leukemia; 62.4% [6.25 µM] (inactive) in the experiment with RPMI-8226 leukemia; 42.5% [6.25 µM] (inactive) with OVCAR-8 ovarian; 87.2% [6.25 µM] (inactive) in the experiment on OVCAR-5 ovarian; 75% [6.25 µM] (inactive) with OVCAR-4 ovarian. The growth in the experiment with SK-OV-3 ovarian is 34.8% [6.25 µM] (inactive); in the experiment with IGROV1 ovarian, 52.4% [6.25 µM] (inactive); in the experiment with OVCAR-3 ovarian, 12% [6.25 µM] (inactive); with HS 578T breast, 44.2% [6.25 µM] (inactive); in the experiment with NCI/ADR-RES ovarian it was 35.3% [6.25 µM] (inactive); in the experiment with T-47D breast, 40.9% [6.25 µM] (inactive). Besides, the growth in the experiment with BT-549 breast is 28% [6.25 µM] (inactive); with MDA-MB-435 melanoma, -34.2% [6.25 µM] (active); in the experiment on SW-620 colon it was 25.8% [6.25 µM] (inactive); with MCF7 breast, 30.6% [6.25 µM] (inactive); in the experiment on HCT-116 colon, 19% [6.25 µM] (inactive); with HCC-2998 colon, 63.8% [6.25 µM] (inactive). In addition, the growth in the experiment on KM12 colon was 28.6% [6.25 µM] (inactive).
